This excerpt belongs to a sample that is enriched for hits.
CD40 NFkB inh: CD40 pathway inhibition in BL2 cells; BL2 NF-kB luciferase reporter, CD40L-induced, 4 h; inhibition, % at 10 µM; 83,000 compounds, 0.94% hits;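 active = mean inhibition of at least 50% with a set share of replicates also reaching that level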
A number is an active result; [ ] = another dose, or the depositor's remark.

O=C(C[C@H]1CC[C@H]2[C@@H](COC[C@H](O)CN2CC2CCCCC2)O1)NCC1CC1 was read as CD40 NFkB inh inactive.
Screening N#Cc1cccc(-c2ccc3c(c2)[C@@H]2[C@@H](CCN2C(=O)CN2CCOCC2)[C@@H](CO)N3)c1 returned CD40 NFkB inh active[25 µM].
`CC(C)NC(=O)N1[C@H](CO)[C@@H](c2ccc(C#CC3CCCCC3)cc2)[C@@H]1C#N` gave CD40 NFkB inh inactive.
`Cc1cccc(-c2ccc([C@@H]3[C@@H](CO)N4CCCCN(S(=O)(=O)c5ccccc5F)C[C@@H]34)cc2)c1` gave CD40 NFkB inh inactive.
`CO[C@@H](CN(C)Cc1cc(F)ccc1F)[C@H](C)CN(C(=O)Nc1ccc(C(F)(F)F)cc1)[C@H](C)CO` gave CD40 NFkB inh inactive.
CC(C)(O)C#Cc1ccc([C@@H]2[C@@H](CO)N3CCCCN(C(=O)c4ccncc4)C[C@H]23)cc1 was read as CD40 NFkB inh inactive.
For C[C@H]1CN([C@@H](C)CO)C(=O)c2cccc(NS(=O)(=O)c3ccc(Cl)cc3)c2O[C@H]1CN(C)Cc1ccc(C(=O)Nc2ccccc2N)cc1 the results were CD40 NFkB inh inactive.
For O=C(NC[C@@H]1[C@H](c2ccccc2)[C@H](CO)N1C(=O)C1CCC1)NC1CCCC1 the results were CD40 NFkB inh inactive.
`CS(=O)(=O)Nc1ccc2c(c1)[C@H]1C[C@H](CC(=O)NC3CCCC3)O[C@H](CO)[C@H]1O2` gave CD40 NFkB inh inactive.
N#Cc1ccc(-c2ccc3c(c2)[C@@H]2[C@@H](CCN2C(=O)C2CC2)[C@H](CO)N3)cc1 was read as CD40 NFkB inh inactive.
COc1ccccc1C(=O)OCC(=O)Nc1ccc(Cl)cn1 was read as CD40 NFkB inh 49.
For C[C@H](O)C#Cc1ccc([C@@H]2[C@@H](CO)N3CCCCN(C(=O)c4ccncc4)C[C@H]23)cc1 the results were CD40 NFkB inh inactive.
Cc1ccc(-n2cnnn2)c2cccnc12 was read as CD40 NFkB inh inactive.
CC(=O)NCCc1ccc(C(=O)COC(=O)c2cccs2)cc1 was read as CD40 NFkB inh 77.
For Fc1ccc(CN2[C@@H]3CN(CC(F)(F)F)C[C@H]2C3c2ccccc2)cc1 (stereo partly specified) the results were CD40 NFkB inh inactive.
For Cc1csc(NC(=O)c2ccc(N3CCCC3=O)cc2)n1 the results were CD40 NFkB inh 92.3.
N#Cc1ccc(-c2ccc3c(c2)[C@H]2[C@H](CCN2C(=O)C2CCC2)[C@@H](CO)N3)cc1 was read as CD40 NFkB inh inactive.
Screening COc1cccc(-c2cc3nc4c(c(NCC(C)(C)CN(C)C)n3n2)CCCC4)c1 returned CD40 NFkB inh 62.9.
CC(=O)Nc1ccc2c(c1)CC(=O)N(C)C[C@@H](C)[C@H](CN(C)C(=O)NC(C)C)O2 was read as CD40 NFkB inh inactive.
`CN(C)C(=O)c1ccc(-c2ccc3c(c2)[C@@H]2[C@@H](CCN2C(=O)c2ccccn2)[C@@H](CO)N3C)cc1` gave CD40 NFkB inh inactive.
`Nc1nnc(CCOc2ccc(Cl)cc2)s1` gave CD40 NFkB inh inactive.
`CCc1csc(N2[C@H](C#N)[C@@H](c3ccc(-c4ccc(F)cc4)cc3)[C@@H]2CO)n1` gave CD40 NFkB inh inactive.
O=C(O)CCCCCN1C(=O)/C(=C/c2cn(-c3ccccc3)nc2-c2cccs2)SC1=S was read as CD40 NFkB inh inactive.
C[C@@H]1CN([C@@H](C)CO)C(=O)Cc2cc(NS(=O)(=O)c3ccc(F)cc3)ccc2O[C@@H]1CN(C)Cc1ccncc1 was read as CD40 NFkB inh inactive.
CC(=O)c1ccc(NC(=O)c2noc3c2CCC3)cc1 was read as CD40 NFkB inh 57.5.
Screening COc1ccc(-c2cc(C(=O)N3CCCC3)c3ccccc3n2)cc1 returned CD40 NFkB inh inactive.
`COc1cc(NC(=O)c2ccc(-c3c(C)noc3C)c3ccoc23)cc(OC)c1OC` gave CD40 NFkB inh inactive.
`CCCNC(=O)N1[C@H](CNC(=O)CC)[C@H](c2ccc(C3=CCCC3)cc2)[C@@H]1CO` gave CD40 NFkB inh inactive.
Screening COc1ccc2c3c([nH]c2c1)[C@H](CO)N(C(=O)C1CCOCC1)CC31CCN(S(C)(=O)=O)CC1 returned CD40 NFkB inh inactive.
`Cc1cc(O)c(C(C)C)cc1C1(c2cc(C(C)C)c(O)cc2C)OC(=O)c2ccccc21` gave CD40 NFkB inh 39.
Screening Cc1nc(Nc2nc3ccccc3o2)nc2c1CCC2 returned CD40 NFkB inh active.
For OC[C@@H]1[C@H](c2ccc(Br)cc2)[C@@H]2CN(Cc3cncnc3)CCCCN12 the results were CD40 NFkB inh inactive.
Cc1noc(C)c1S(=O)(=O)Nc1ccc2c(c1)CC(=O)N([C@@H](C)CO)C[C@@H](C)[C@@H](CN(C)Cc1ccc(Oc3ccccc3)cc1)O2 was read as CD40 NFkB inh 74[25 µM].
For CN1C(=O)c2cc(NC(=O)C3CCC3)ccc2OC[C@H]2O[C@H](CC(=O)NCc3ccccc3F)CC[C@@H]21 the results were CD40 NFkB inh inactive.
For CN1C(=O)c2cc(NC(=O)c3ccc(C#N)cc3)ccc2OC[C@H]2O[C@@H](CC(=O)NC3Cc4ccccc4C3)CC[C@@H]21 the results were CD40 NFkB inh inactive.
For c1ccc(-c2nccc(-c3ccc4c(c3)OCO4)n2)cc1 the results were CD40 NFkB inh inactive.
COc1ccc(/C=N/NC(=O)CC(=O)N/N=C/c2ccc(OC)cc2)cc1 was read as CD40 NFkB inh inactive.
`Oc1ccc(CN2CCCc3ccccc32)c2cccnc12` gave CD40 NFkB inh inactive.
For N#C[C@@H]1[C@H](c2ccc(C#CC3CCCCC3)cc2)[C@@H](CO)N1C(=O)Nc1ccc(F)cc1 the results were CD40 NFkB inh 77[25 µM].
For CC(=O)Nc1ccc(SC(Sc2ccc(NC(C)=O)cc2)c2ccccc2)cc1 the results were CD40 NFkB inh inactive.
`CSCCC(NC(=O)OC(C)(C)C)C(=O)Oc1ccc2c(=O)c(-c3ccc4c(c3)OCCO4)coc2c1` (stereo unspecified) gave CD40 NFkB inh inactive.
Screening Cc1nn2c(NCCN(C)C)c3c(nc2c1-c1ccccc1)CCCC3 returned CD40 NFkB inh inactive.
`O=C(NC1CCCC1)N[C@H]1C=C[C@H](CC(=O)N2CCOCC2)O[C@H]1CO` gave CD40 NFkB inh inactive.
Screening Cc1ccc(S(=O)(=O)N[C@@H](Cc2ccccc2)C(=O)CCl)cc1 returned CD40 NFkB inh 39.4.
For N#C[C@@H]1[C@@H](c2ccc(C#Cc3ccccc3F)cc2)[C@@H](CO)N1C(=O)C1CC1 the results were CD40 NFkB inh inactive.
`CC(=O)NCCc1ccc(C(=O)COC(=O)c2cccn2C)cc1` gave CD40 NFkB inh inactive.

Assay outcomes from PubChem.
